Measured values: ChEMBL document CHEMBL4513216, “Probing the Open Global Health Chemical Diversity Library for Multistage-Active Starting Points for Next-Generation Antimalarials” (ACS Infect Dis, 2020)
About 2,700 (4%) of roughly 68,000 compounds showed an effect of 50% or more. For the sample, strong results were picked, then their nearest neighbours and some compounds at random.

test system: Plasmodium berghei; test: Screen against P. berghei liver stage (PbLuc), transformed with Luciferase, at 2uM; assay type: functional, HepG2; settings: tested at 2 uM

Row | SMILES | INHIBITION
1 | Cc1ccc(-n2ncc(C(=O)N(C)C3CCN(C)CC3)c2N)cc1C | -11.1%
2 | CC1=CCN(S(=O)(=O)c2cccc(C(=O)N3CCCN(C)CC3)c2)CC1 | 23.17%
3 | CCN(CC)C(=O)CNC(=O)N1CCC(c2ccc(OC)cc2)C1 (stereo not given) | 26.44%
4 | CCN1CCN(C)C(=O)C12CCN(Cc1csc(C)n1)CC2 | -66.6%
5 | CC(NC(=O)c1cccc(CCC(C)(C)O)c1)c1nnc(N)s1 (stereo not given) | 18.84%
6 | CCS(=O)(=O)N1CCc2c(CN(C)Cc3ccco3)cncc2C1 | -21.1%
7 | CSCC(C)(O)CNC(=O)c1ccc(F)cc1Cl (stereo not given) | -29.65%
8 | N#Cc1ccc(OCC(O)CN2CCN(c3nccs3)CC2)cc1 (stereo not given) | 2.2%
9 | CC(C)NC(=O)[C@@H]1C[C@H]2OCC[C@H]2N(Cc2ccc3ccccc3n2)C1 | 9.69%
10 | CCN1CCN(CC(C)(O)c2cccc(C(F)(F)F)c2)CC1 (stereo not given) | 69.41%
11 | COc1cccc(CC(=O)N2CCC(NCc3c[nH]nc3C)CC2)c1 | 55.06%
12 | Cn1ccnc1CN1CCOC(Cc2ccccc2)C1 (stereo not given) | -19.43%
13 | CS(=O)(=O)NCCC(=O)NC1(c2ccc(F)cc2)CCCC1 | 5.17%
14 | CCC(CC)c1nnc(NC(=O)N2CCCC(NC(C)=O)C2)s1 (stereo not given) | 56.49%
15 | CN(C)CCn1c2c(ccc1=O)CCN(C(=O)c1cccs1)CC2 | 53.27%
16 | Cc1ncsc1CCN(C)C(=O)c1ccc(CN2CCCCC2)cc1 | -20.75%
17 | CN1CCc2ncc(CNc3cc(N(C)C)ncn3)n2CC1 | -14.45%
18 | O=C(CN1CCc2cncnc2C1)NCCOc1cccc(Cl)c1 | 29.54%
19 | O=C(NCC1CCCO1)N1CCN(Cc2ccc3c(c2)CCO3)CC1 (stereo not given) | 78.42%
20 | Fc1cnc(N2CCO[C@H]3[C@H](OCC4CCOCC4)CC[C@@H]32)nc1 | -39.98%
21 | Cc1noc(C)c1CC(=O)N1CCC(c2ccn3nccc3n2)CC1 | 52.57%
22 | COc1ccc(C(C)NCc2nnc(C)s2)cc1F (stereo not given) | 52.98%
23 | CC(C)n1ccnc1CN1CCOC(CC2CCCCC2)C1 (stereo not given) | 63.23%
24 | O=C(NCCn1ccnc1)N1CCN(c2nccs2)CC1 | -16.42%
25 | Cc1ncccc1C(=O)Nc1ccc2ccn(CCN(C)C)c2c1 | 10.23%
26 | N#CCCN(Cc1ccco1)C(=O)c1ccc(OCC2CC2)cc1 | -5.51%
27 | O=C(c1ccc(S(=O)(=O)NCCc2ccccn2)cc1)N1CCCC1 | 29.41%

Row | SMILES | INHIBITION
28 | CN(C)C1CCN(C(=O)CCc2cc(Br)cs2)CC1 | 41.05%
29 | CS(=O)(=O)CCCN1CCSCC1c1ccc(Cl)cc1 (stereo not given) | 62.51%
30 | Cc1ccc(C(=O)N2C[C@H]3CC[C@@H](C2)N(Cc2ccccc2)C3)cn1 | -17.44%
31 | Cc1cccc(C(=O)N2CC(Cc3nccc4ccn(C)c34)C2)n1 | -25.33%
32 | CNC(=O)c1cc2c(nc1N(C)C)CCN(c1ncccn1)CC2 | -31.3%
33 | O=C1CC[C@@H](C(=O)N2CCc3[nH]nc(COc4cccc(Cl)c4)c3C2)N1 | 51.85%
34 | Cc1nnc(NC(=O)NCc2ccnc(N(C)C)c2)s1 | 29.71%
35 | Cn1c2ccc(F)cc2c2ncn(CCN3CCOCC3)c(=O)c21 | -2.5%
36 | O=C(CC1CCCC1)N1CCOC(c2nc(-c3ncccn3)no2)C1 (stereo not given) | 57.82%
37 | OCCOCc1n[nH]c2c1CN(Cc1ccccn1)C2 | 2.69%
38 | N#Cc1ccc(N2CCN(c3cnccn3)CC2)c(C(F)(F)F)c1 | -22.24%
39 | Cc1nc(CN2CCC(C(=O)O)(n3ccc(-c4ccco4)n3)CC2)co1 | -26.72%
40 | CC(C)(C)C(=O)NCCC(=O)NS(=O)(=O)c1ccc2c(c1)OCCO2 | 73.37%
41 | CCn1cc(NC(=O)C(C)n2ncc(Cl)c2C)c(C(=O)NC)n1 (stereo not given) | -28.77%
42 | CCc1cnc(N2CCCOC(CN3CCCC3)C2)nc1 (stereo not given) | -30.18%
43 | Cc1cccc(S(=O)(=O)N2CC[C@H]3[C@H]2CCN3c2ncccn2)c1 | 29.19%
44 | Cc1csc(CN(CC2CCCO2)C(=O)c2cccnc2C)n1 (stereo not given) | -5.92%
45 | O=C1NCCN1C1CCN(Cc2coc(-c3ccc(F)cc3)n2)CC1 | 17.31%
46 | CCc1nc(CN2CCN(C(=O)CCc3ccccc3)CC2)cs1 | 36.32%
47 | Cc1ccnn1CCC(=O)N1CCN(C2CCc3ccccc3C2)CC1 (stereo not given) | 14.13%
48 | CC(C)C(O)C(C)(C)CNC(=O)NCc1ccc(-n2cncn2)cc1 (stereo not given) | 53.19%
49 | Cc1ccoc1C(=O)N1C[C@@H]2[C@@H](C1)OCC(=O)N2Cc1cccnc1 | -2.91%
50 | O=c1c(=CS(=O)(=O)Nc2ccc(Cl)cc2)[nH]c(=O)n2cccc12 | 50.52%
51 | COCCN1C[C@@H]2CCCO[C@@H]2[C@H](N(C)Cc2ccco2)C1 | 45.82%
52 | CC(C)c1nccn1C1CCCN(C(=O)c2ccc3c(c2)OCO3)C1 (stereo not given) | 4.5%
53 | Cc1ccc(C(=O)Nc2ccc(OC3CCN(C)CC3)cc2)c(C)c1 | 55.84%
54 | O=C(CN1CC(c2nc(-c3ccco3)no2)C1)NCC1CCCO1 (stereo not given) | 23.01%

Row | SMILES | INHIBITION
55 | O=C(Cn1cc(I)cn1)N1CCCC1 | 34.34%
56 | CCc1nc(NC(=O)NCCc2cscn2)nn1C | 1.88%
57 | Cc1ccc(CN2Cc3ccnn3CC(COCc3cccnc3)C2)o1 (stereo not given) | 49.25%
58 | CC(C)Cc1cc(NC(=O)c2ccccn2)n(C)n1 | 7.13%
59 | Cc1ccsc1C(=O)N1CCc2ncc(CN(C)C)n2CC1 | 23.59%
60 | CS(=O)(=O)NCCN1CCCC1c1ccc(Cl)cc1 (stereo not given) | 8.42%
61 | Cn1ccnc1SCCNC1CCN(c2ncccn2)CC1 | 50.98%
62 | CCC(C)N(Cc1ccncc1)C(=O)CCC(=O)OC (stereo not given) | -28.11%
63 | CC(NC(=O)c1sccc1C1CC1)c1ccc2c(c1)CC(=O)N2 (stereo not given) | 51.14%
64 | Cc1cc(CN2CCc3nc(N4CCOCC4)nc(O)c3CC2)c(C)s1 | 22.84%
65 | Cc1ccc(N2CCCC(NCCS(C)(=O)=O)C2)nn1 (stereo not given) | 52.6%
66 | O=C(CN1C=Nc2ccccc2S1(=O)=O)NC1CCCCC1 | -4.97%
67 | O=C(c1ccc(Cl)s1)N1CCCn2nc(CN3CC[C@H](F)C3)cc2C1 | -13.81%
68 | COC[C@]1(O)CCN(c2cc(N3CCOCC3)ncn2)CC1(C)C | -18.81%
69 | c1ccc(CO[C@@H]2CO[C@@]3(CCN(Cc4ccccn4)C3)C2)nc1 | 40.25%
70 | CCS(=O)(=O)c1ccc(N2CCC(NC(C)=O)CC2)cc1 | -0.54%
71 | Cc1ccc2c(c1)C(=O)NCC1(CCN(C(=O)c3sccc3C)CC1)O2 | 46.15%
72 | CN(CCCOc1ccccc1)Cc1nccn1C | -27.01%
73 | Cc1nc(NC(=O)N2CCCC(N(C)C)C2)nn1C (stereo not given) | 15.68%
74 | Cn1cc(C(=O)CC2CCCN2C(=O)c2cncc3ccccc23)cn1 (stereo not given) | 11.1%
75 | O=C(Nc1cnc2n1CCCC2)c1cccc(NC(=O)C2CCCC2)c1 | 22%
76 | CC(C)c1nc(CCn2cncn2)n(-c2ccc3c(c2)OCCO3)n1 | -39.01%
77 | CCOC1CCN(C(=O)c2c(Cl)c3ccccc3n2C)CC1 | 2.8%
78 | Cc1nc2ccccc2nc1CN1CCCC1c1c(C)nn(C)c1C (stereo not given) | 28.51%
79 | COc1ccnc(CN2CCCC(CCc3ccc(F)cc3)C2)c1OC (stereo not given) | 58.03%
80 | CC(C(=O)N1CCN(c2ccc(F)cc2)CC1)n1ccnc1 (stereo not given) | -20.89%
81 | O=C(Cc1ccsc1)NC1CCc2c(ccc(=O)n2CC2CC2)C1 (stereo not given) | 6.85%

Row | SMILES | INHIBITION
82 | Cn1ncc2c(NCCOCc3ccccc3)nc(C3CCCC3)nc21 | -19.29%
83 | Cc1nc(CN2CCCC(c3nccs3)C2)cs1 (stereo not given) | -33.32%
84 | CCn1c(CN2CCC(O)(C(=O)OC)CC2)nc2c(F)cccc21 | 54.32%
85 | CC(C)NC(=O)C1CN(C(=O)Nc2cccc(F)c2)CC12CCOCC2 (stereo not given) | 9.53%
86 | CN(Cc1ccccc1F)C(=O)CS(=O)(=O)Cc1ccc(Cl)c(Cl)c1 | -10.5%
87 | N[C@@H]1CCC[C@@H](Oc2ccc(F)cc2Oc2cccc(F)c2)[C@@H]1O | 35.73%
88 | COc1ccccc1C(O)CNCc1c(C(C)C)nn(C)c1N(C)C (stereo not given) | 63.95%
89 | Cn1ccc(CN2CCC(NC(=O)NC3CCCCC3)CC2)cc1=O | 54.85%
90 | O=C(C1CC1)N1CCN(C(=O)C2CC(=O)N(c3ccccc3Br)C2)CC1 (stereo not given) | 10.42%
91 | Cc1cc(C)n(C2CCCN(C(=O)CCCNc3ncccn3)C2)n1 (stereo not given) | 26.71%
92 | CCN1CCOCC2(CCCN(C(=O)c3cccc(O)c3)C2)C1 (stereo not given) | 24.36%
93 | COCCN1CCCC(O)(CN2CCCN(c3ncccn3)CC2)C1=O (stereo not given) | 31.35%
94 | O=C(NCc1cccnc1)C1CN(c2cnc3ccccc3n2)CCN1 (stereo not given) | -6.53%
95 | O=C1CN(c2ccc(CNC(=O)Nc3nccs3)cc2)CCN1 | 29.4%
96 | COc1c(Cl)cccc1NCc1csc(NC(C)=O)n1 | -49.16%
97 | O=C1NCCN(CC2CCCCC2)C1CC(=O)N1CCc2n[nH]cc2C1 (stereo not given) | 5.17%
98 | COc1ccc(C(=O)N(Cc2cnn(C)c2)C(C)C)cc1Br | 9.36%
99 | COc1ncccc1NC(=O)N(Cc1ccco1)C1CC1 | 20.93%
100 | CN1CCN(C(=O)c2cc3sccc3n2Cc2ccccc2F)CC1 | -10.78%
101 | CCNc1cc2c(nn1)CCN(C(=O)C(C)c1c(C)noc1C)C2 (stereo not given) | -45.83%
102 | CN(CCn1ccnc1-c1ccccn1)S(C)(=O)=O | 35.52%
103 | O=C(NC1CCN(Cn2nc(-c3ccccc3)oc2=O)CC1)C1CC1 | -0.69%
104 | Cc1csc(NC(=O)c2cnc(C3CCCN3)cn2)n1 (stereo not given) | 14.47%
105 | O=C(c1cnccn1)N1CCOC2(CCN(Cc3ccsc3)CC2)C1 | -3.36%
